About 14,000 (4.5%) of roughly 310,000 compounds showed an effect of 50% or more. Effects have a minus sign here. What follows is part of a selection rich in strong results, with near analogues and random picks from the rest.
Molecular target: human ether-à-go-go-related gene (hERG) potassium channel (human, UniProt Q12809)
Assay: primary screen, population patch clamp on CHO cells stably expressing hERG; higher = less effect of the substance
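Note: peak tail current of the secondary pulse compared with the same well before compound.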

human ether-à-go-go-related gene (hERG) potassium channel, sequence (Q12809 whole entry, looked up): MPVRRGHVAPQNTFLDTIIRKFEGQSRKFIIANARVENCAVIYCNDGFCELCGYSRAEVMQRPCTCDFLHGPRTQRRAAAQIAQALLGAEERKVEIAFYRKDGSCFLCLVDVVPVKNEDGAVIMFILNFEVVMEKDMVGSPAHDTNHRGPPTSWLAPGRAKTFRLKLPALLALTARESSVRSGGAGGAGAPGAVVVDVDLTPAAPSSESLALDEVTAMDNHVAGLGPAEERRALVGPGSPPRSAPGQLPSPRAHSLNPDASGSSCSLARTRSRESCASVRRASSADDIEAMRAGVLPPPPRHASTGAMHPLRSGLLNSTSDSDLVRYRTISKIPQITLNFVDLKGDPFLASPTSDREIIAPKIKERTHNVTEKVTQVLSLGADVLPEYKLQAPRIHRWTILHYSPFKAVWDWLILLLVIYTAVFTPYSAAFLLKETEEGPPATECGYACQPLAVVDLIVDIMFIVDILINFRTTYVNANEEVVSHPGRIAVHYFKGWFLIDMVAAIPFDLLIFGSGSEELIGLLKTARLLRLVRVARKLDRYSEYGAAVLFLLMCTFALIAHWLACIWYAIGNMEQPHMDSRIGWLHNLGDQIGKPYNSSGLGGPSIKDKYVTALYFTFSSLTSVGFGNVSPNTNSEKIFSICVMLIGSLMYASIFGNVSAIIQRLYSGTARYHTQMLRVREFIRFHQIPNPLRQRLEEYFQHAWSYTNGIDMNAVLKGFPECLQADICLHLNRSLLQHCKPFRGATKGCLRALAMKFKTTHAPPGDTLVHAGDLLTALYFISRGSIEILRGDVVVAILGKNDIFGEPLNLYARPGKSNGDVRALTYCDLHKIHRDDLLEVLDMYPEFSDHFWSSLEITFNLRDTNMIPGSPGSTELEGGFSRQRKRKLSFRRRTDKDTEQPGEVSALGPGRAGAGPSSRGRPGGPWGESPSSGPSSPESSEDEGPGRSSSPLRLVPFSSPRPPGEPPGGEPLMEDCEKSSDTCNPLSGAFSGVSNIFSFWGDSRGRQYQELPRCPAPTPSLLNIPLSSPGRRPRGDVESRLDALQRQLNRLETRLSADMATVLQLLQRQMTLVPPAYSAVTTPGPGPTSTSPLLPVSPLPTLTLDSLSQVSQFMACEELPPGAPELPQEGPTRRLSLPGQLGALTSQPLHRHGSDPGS

SMILES | hERG current change (%, negative = inhibition) at 10uM [%]
COc1cccc(-c2nnc(SCC(=O)Nc3ccc(OC)c(OC)c3)n2N)c1 | 14.3
CCOC(=O)c1sc2nc(C)nc(NCc3ccc(Cl)cc3)c2c1C | -80.6
O=C(NC1CCCCC1)c1ccc(OC2CCN(Cc3ccccn3)CC2)cc1 | -16
NS(=O)(=O)c1ccc(CCNC(=O)[C@@H]2CCCN2S(=O)(=O)c2ccccc2F)cc1 | -2.88
COc1cccc(NC(=S)N(CCCN2CCCC2)Cc2cccn2Cc2ccc(Cl)cc2)c1 | -41.2
O=C(c1ccc(Cl)c(S(=O)(=O)N2CCCC2)c1)N1CCN(c2ccccc2F)CC1 | -20.6
Cc1ccc(NC2(C(F)(F)F)N=C(c3ccccc3)NC2=O)nc1 (stereo not drawn) | 18.4
O=C(c1ccccc1)N1CCN(Cc2ccc3c(c2)OCO3)CC1 | 11.5
CC(NC(=O)C1CCC1)c1ccc2c(c1)OCO2 (stereo not drawn) | -5.51
CCn1c(CNC(=O)c2ccc(OC)c(OC)c2)nnc1SCC(=O)c1ccc(OC)cc1 | -0.747
CS(=O)(=O)c1ccc(Cl)c(NC(=O)COC(=O)c2cccc(S(=O)(=O)N3CCCC3)c2)c1 | -51.5
CCOc1ccc(C2=CSC3=NCCN23)cc1Cl | -22.8
Fc1cccc(Cl)c1CSc1nnc2ccccn12 | 9.48
CCOC(=O)c1ccccc1NC(=O)c1ccc(NS(C)(=O)=O)cc1 | -54.7
O=C(NCC(c1ccco1)N1CCc2ccccc2C1)c1ccc(Br)cc1 (stereo not drawn) | -12.6
COc1ccc(S(=O)(=O)N2CCCC2C(=O)Nc2nc3c(s2)CCCC3)cc1 (stereo not drawn) | -14
Cc1ccc2nc(C)c3c(c2c1)N(c1ccc(F)cc1)CC3 | -92.2
COc1ccc(C2c3ccc(O)cc3Oc3ncn(Cc4ccco4)c(=N)c32)cc1OC (stereo not drawn) | -74.4
Cc1csc2nc(COC(=O)c3cccc(N(C)C)c3)cc(=O)n12 | -32.5
Cc1ccc(C(=O)C2CCN(CC(=O)Nc3ccccc3C)CC2)cc1 | -68.9
COC(=O)c1ccc(C(=O)N2CCCC(N3CCN(c4ccc(F)cc4)CC3)C2)nc1 (stereo not drawn) | -56.1
O=C(CCn1c(=S)oc2ccccc21)N1CCN(c2ccc(F)cc2)CC1 | -25.3

SMILES | hERG current change (%, negative = inhibition) at 10uM [%]
COc1cccc(CN2CCCC(C(=O)N3CCCCC3)C2)c1.O=C(O)C(=O)O (stereo not drawn) | 5.13
CC(=O)NC1CC2CCC(C1)N2Cc1ccc(C)cc1 (stereo not drawn) | -25.4
CCc1ccc(-c2cc(C)no2)cc1S(=O)(=O)N1CCC(C)CC1 | -15.8
CCCN1CCN(S(=O)(=O)c2cn(C)nc2C)CC1 | 22
O=C(NCC1CCCO1)c1ccc(COc2ccc(F)cc2)o1 (stereo not drawn) | -5.59
Cc1cc(NC(=O)Cc2ccccc2)c2ccccc2n1 | 14.2
CCOc1cc(N2CCOCC2)c(OCC)cc1NC(=O)CN1CCCC1 | 6.63
O=C(COC(=O)CCc1c[nH]c2ccccc12)Nc1ccccc1C(F)(F)F | -5.09
COc1ccc(Cn2c(=S)[nH]c3cc(C(=O)N4CCCCC4)ccc3c2=O)cc1 | 13.3
CC(C)c1ccc2c(c1)C(N1CCNCC1)Cc1ccc(F)cc1S2.O.O=C(O)/C=C\C(=O)O (stereo not drawn) | 5.51
O=C(Nc1cccc2ccccc12)c1cnsn1 | 5.58
C=CC#CC1(O)CC(C)[N+](C)(C)CC1C.[I-] (stereo not drawn) | 17.4
Cc1onc(-c2ccccc2Cl)c1C(=O)Nc1ccc(-c2cn3cccnc3n2)cc1 | 26
CNC(=O)CSc1nnc(-c2ccco2)n1-c1ccc(C)cc1 | -49.5
O=C(Nc1ccc(F)cc1)C1CCCN(S(=O)(=O)c2cccc3cccnc23)C1 (stereo not drawn) | -49.3
O=S(=O)(c1ccc2c(c1)OCCO2)N1CCN(Cc2ccc3c(c2)OCO3)CC1 | 3.98
COc1ccc(C(=O)N2CCCC(CCC(=O)NCc3ccc(F)c(F)c3)C2)cc1F (stereo not drawn) | -22.8
O=S(=O)(c1ccccc1)c1nc(-c2ccccc2)oc1NCc1cccnc1 | 8.28
COc1cc(/C=N/NC(=O)C2CCN(CC(O)COCc3ccccc3)CC2)cc(OC)c1OC (stereo not drawn) | -71.7
CCN1CCN(C(=O)/C(C#N)=C/c2ccc(OC(F)F)cc2)CC1.Cl | -74.3
CCOC(=O)N1CCC(NC(=O)C2CCCN(c3nc4ccccc4o3)C2)CC1 (stereo not drawn) | -28.4
CCCOc1ccc(C(=O)C(CN2CCOCC2)c2ccccc2)cc1 (stereo not drawn) | -8.97

SMILES | hERG current change (%, negative = inhibition) at 10uM [%]
CCOC(=O)N1CCC(NC(=O)C2CCCN(Cc3nc(-c4cccc(C)c4)oc3C)C2)CC1 (stereo not drawn) | -63.6
Nn1c(SCC(=O)Nc2ccc(F)cc2)nnc1-c1ccccn1 | -53.6
COC(=O)c1ccccc1NC(=O)c1cc2n(n1)C(C(F)F)CC(C(F)F)N2 (stereo not drawn) | 14
CSc1ccc(S(=O)(=O)N(CC(=O)NCc2ccccn2)c2ccc(C)cc2)cc1 | -59.3
CC(C)C(NC(=O)C1CCCCC1)C(=O)N1CCN(c2ccc(F)cc2)CC1 (stereo not drawn) | -55.7
Cc1ccc(N2C(=O)CSC2c2cccnc2)cc1F (stereo not drawn) | 5.77
COC(=O)c1cc(S(=O)(=O)NCC2CCN(Cc3ccc(Cl)cc3)CC2)cn1C | -17
CC(=O)c1ccc2c(c1)OCCOCCOCCO2 | 8.76
CN1CCN(c2nc(-c3cccc([N+](=O)[O-])c3)nc3ccccc23)CC1 | -48.4
Cc1ccc(S(=O)(=O)Nc2ccccc2/C=N/c2nc3ccccc3n2C)cc1 | -13.5
O=C(CN1C(=O)c2ccccc2S1(=O)=O)N1CCN(Cc2ccc3c(c2)OCO3)CC1 | -12.8
CC(=O)C[C@@H](O)CC(=O)[C@H]1OC(=O)CCCCCCc2ccccc21 | -2.65
CC1CCN(c2ccccc2NC(=O)c2cc([N+](=O)[O-])ccc2N2CCOCC2)CC1 | -2.63
COc1ccc(S(=O)(=O)NCC2CCCN(Cc3ccccc3C)C2)cc1 (stereo not drawn) | -12.3
COc1c(O)c(=O)n2c3ccccc3c3ccnc1c32 | 7.51
Cc1nc(Nc2cccc(C(C)O)c2)c2nnn(Cc3ccc(F)cc3)c2n1 (stereo not drawn) | 5.08
C/C(=N\NC(=O)c1nonc1N)c1cccs1 | 4.26
CC(C)(C)c1nnc(NS(C)(=O)=O)s1 | 8.21
CC(=O)c1ccc(OCC(O)CN2CCN(Cc3ccccc3)CC2)cc1.Cl (stereo not drawn) | -48.2
Cc1nc(N2CCOCC2)c2c3c(sc2n1)CCC3 | 10.4
O=c1nc2ccc(Cl)cn2c2ccc(S(=O)(=O)N3CCCCC3)cc12 | -0.392
Cc1ccccc1OCC(=O)Nc1cc(Cl)ccc1Oc1ccccc1 | 0.121

SMILES | hERG current change (%, negative = inhibition) at 10uM [%]
COc1ccc(OC)c(NC(=O)c2nc(-c3ccccc3)oc2C)c1 | -6.31
CCOc1ccccc1OCCC(=O)OCC(=O)Nc1c(C)nn(-c2ccccc2)c1C | 1.41
O=C(Cn1c(C(=O)NCCCN2CCOCC2)cc2sccc21)c1ccccc1 | -16.5
Cc1ccccc1Nc1nc(N)nc(COC(=O)C2CCCCC2)n1 | 8.35
Cc1ccnc(NCn2nnc3ccccc32)c1 | 7.69
Cc1ccc(-n2c(SCC(=O)N(C)C3CCS(=O)(=O)C3)nc3ccccc3c2=O)cc1 (stereo not drawn) | 11
Clc1ccccc1Nc1nc2ccccc2o1 | 10.5
O=C(/C=C/c1cn(CC(O)CN2CCCCCC2)c2ccccc12)c1cccs1 (stereo not drawn) | -75.2
Cn1c(=O)c2c(SCc3cccc(C(F)(F)F)c3)nc(-c3ccco3)nc2n(C)c1=O | -3.88
CCOC(=O)CC1(c2ccccc2)CCOC(C)(C)C1 (stereo not drawn) | 10.2
CCOC(=O)c1nnn2c1nc(N1CCN(c3ccccc3)CC1)c1ccccc12 | -62.4
COc1cc(OC)c2ccc(=O)oc2c1C(CCN1CCCC1)c1ccc(N(C)C)cc1 (stereo not drawn) | -24.1
COc1cccc(C2NC(CC(C)C)(C(=O)O)C3C(=O)N(Cc4ccccc4)C(=O)C23)c1O (stereo not drawn) | 10.2
C[C@@H]1CC=C[C@H]2[C@H]1C(=O)N(Cc1ccccc1)[C@H]2c1ccc2ccccc2c1 | 3.52
O=C(COC(=O)c1ccccc1F)Nc1cccnc1Cl | -2.16
O=C(NCc1ccc(F)cc1)c1cccnc1 | 9.37
CCN=C1S/C(=C\c2cn(C(C)=O)nc2-c2ccccc2)C(=O)N1CC | 8.23
COC(=O)C1=C(N)Oc2cc(C)[nH]c(=O)c2C1c1ccccc1OC (stereo not drawn) | 9.48
O=C(COC(=O)c1cc(S(=O)(=O)N2CCOCC2)ccc1F)NC1CCCCC1 | -2.25
COc1cccc(-n2c(SCC(=O)NCc3cccs3)nc3ccccc3c2=O)c1 | -2.74
COCc1cc(=O)n2[nH]c(-c3cccc(Br)c3)cc2n1 | -24.2

From publication PMC4336329 (PLoS ONE, 2015)
